ELG1 genotoxic = inducers of genotoxicity in HEK293T ELG1-luciferase cells; HEK293T ELG1-luciferase reporter, luminescence, 16 h; Potency, µM (doses to about 46 µM), usual class: activators; hit rate 1.3% among 330,000; AID 504466; also: nearly all actives have a fitted effect of over 60% in size
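HEK293T cells expressing luciferase-tagged ELG1 were treated with compound or DMSO for 16 hr at 37°C. Luciferase activity was then read after 30 min with ONE-Glo at room temperature; rising signal flags genetic stress.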
NPC1 promoter act = activators of NPC1 promoter; Huh7 NPC1 promoter luciferase reporter, 24 h; Potency, µM (titrated, usually from 9.22 µM), most hits filed as activators; hit rate 2.4% among 320,000; also: nearly all actives have a fitted effect of over 60% in size
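Stable NPC1-promoter luciferase Huh7 line; cpd (DMSO) 24 h, 37 °C, 5% CO2; Amplite luciferase reagent 10 min RT; luminescence readout. qHTS format.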
SMN2 splice enh = enhancers of SMN2 splice variant expression | HEK293 SMN2-luciferase splicing reporter, luminescence, 30-36 h | Potency, µM (doses to about 46.1 µM), usual class: activators | hit rate 2.8% among 210,000; also: nearly all actives have a fitted effect of over 55% in size
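HEK293 cells carry an SMN2 […]–luciferase reporter in which exon 7 inclusion puts luciferase in frame. Cells were plated 10-12 h before compound addition, then incubated 30-36 h at 37C. ONE-Glo luminescence was read; sodium butyrate at 4.5 mM final served as control.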
Rab9 promoter act = Rab9 promoter activation; Huh7 Rab9 promoter-luciferase reporter, luminescence, 24 h; Potency, µM (doses to about 9.22 µM), actives largely listed as activators; hit rate 2.8% among 320,000; AID 485297; also: nearly all actives have a fitted effect of over 60% in size
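Rab9 promoter-driven luciferase in stably transfected Huh7 cells; 1500 cells/well rested 2 h, exposed to compound in DMSO for 24 h at 37 °C, 5% CO2. Luminescence read 10 min after adding luciferase reagent at ambient temperature.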
FLuc modulator = counter-screen for miR-21 project: firefly luciferase inhibitors or activators; P08659; purified FLuc, Km substrates, luminescence inhibition; Potency, µM (highest dose often 57.5 µM), most hits filed as inhibitors; hit rate 6.9% among 360,000; AID 588342; also: nearly all actives have a fitted effect of over 55% in size
Target sequence (P08659 whole entry, looked up): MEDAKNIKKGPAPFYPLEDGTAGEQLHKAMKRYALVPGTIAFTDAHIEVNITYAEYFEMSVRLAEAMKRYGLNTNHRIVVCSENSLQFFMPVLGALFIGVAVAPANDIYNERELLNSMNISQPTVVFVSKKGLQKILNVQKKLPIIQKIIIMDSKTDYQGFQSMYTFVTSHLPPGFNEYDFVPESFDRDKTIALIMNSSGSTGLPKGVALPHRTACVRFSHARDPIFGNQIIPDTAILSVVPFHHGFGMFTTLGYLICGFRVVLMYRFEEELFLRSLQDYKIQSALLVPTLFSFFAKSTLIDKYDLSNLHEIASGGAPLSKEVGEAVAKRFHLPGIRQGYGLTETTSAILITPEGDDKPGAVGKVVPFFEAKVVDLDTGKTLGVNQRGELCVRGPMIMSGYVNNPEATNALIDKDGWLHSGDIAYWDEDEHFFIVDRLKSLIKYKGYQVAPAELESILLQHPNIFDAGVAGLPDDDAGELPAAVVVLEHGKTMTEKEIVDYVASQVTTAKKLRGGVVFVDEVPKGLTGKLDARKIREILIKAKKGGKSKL
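Biochemical qHTS of compounds, final roughly 60 µM downward over six points, against 10 nM purified firefly luciferase using Km concentrations of substrates (10 uM D-luciferin, 10 uM ATP) in Tris acetate pH 7.5 buffer; luminescence output.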
KinaseGlo FLuc = Kinase-Glo luciferase inhibition (counter-screen); Q27757; Kinase-Glo luciferase, ATP luminescence, 8 min; Potency, µM (titrated, usually from 38.3 µM), actives largely listed as inhibitors; hit rate 0.28% among 200,000; AID 1379; also: nearly all actives have a fitted effect of over 60% in size
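Compounds were added to a substrate mix at pH 7.2 (50 mM imidazole, 10 uM ATP, within the enzyme's linear range), followed by Kinase-Glo detection reagent; luminescence was measured after 8 minutes at ambient temperature.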
Numbers stand for hits; - = inactive; ? = inconclusive; . = no result shown; [ ] = another dose, or the depositor's remark. Sampled rows, rich in hits. Any-hit rate of the full collection: about 7.3%. Calls follow the shape of the dose curve; as a rule, active = well fitted curve in the direction sought with a large enough effect; inconclusive = small, poorly fitted or top-dose-only effect, or another doubt; inactive = no such curve, though single readings can be large; an effect the other way counts as inactive or inconclusive.

SMILES | ELG1 genotoxic | NPC1 promoter act | SMN2 splice enh | Rab9 promoter act | FLuc modulator | KinaseGlo FLuc
O=C(OCc1nc2ccccc2[n+]([O-])c1C(=O)c1ccccc1)c1cccs1 | - | - | - | - | - | -
O=C(Cn1cnc2c(cnn2-c2ccccc2)c1=O)OCc1ccccc1 | - | - | - | 4µM | 11µM | -
CC(c1nccs1)N(C)C(=O)CCc1nnc(-c2ccc(-c3ccccc3)cc2)o1 (stereo not drawn) | - | - | . | - | 12µM | .
COc1ccc(NC(=O)c2c(Cl)n(C)c3ccccc23)cc1 | - | - | ? | - | 9.53µM | -
CCOc1ccccc1N(CC(=O)Nc1c(C)n(C)n(-c2ccccc2)c1=O)S(=O)(=O)c1ccccc1 | - | - | . | - | - | .
CCOC(=O)C1=C(C)N(c2ccccc2)C(=O)/C1=C\c1ccc(O)c(OC)c1 | - | - | . | - | ? | .
COc1ccc(-c2cc(=O)c3c(O)c(OC)c(O)cc3o2)cc1 | 1.8µM | 3.2µM | . | 3.5µM | 0.27µM | .
CC(=O)c1cccc(NC(=O)Nc2ccc3c(c2)CCC3)c1 | - | ? | . | ? | 2.39µM | .
CCCn1nnc(NC(=O)c2ccc(OCC)c(Cl)c2)n1 | - | - | - | - | -[2.3 µM] | -
CCC(=O)c1ccc(N2CCN(C(=O)c3ccccc3F)CC2)c(F)c1 | - | - | - | - | - | -
CC(=O)c1c(C)[nH]c(C(=O)Nc2cccc(C)c2C)c1C | - | - | . | - | - | .
O=C(Cc1cccs1)NCc1ccccc1Br | ? | ? | . | 3.98µM | 19µM | .
CS(=O)(=O)Nc1ccc(C(=O)Nc2ccc3ccccc3c2)cc1 | ? | ? | . | 0.631µM | 2.39µM | .
O=C(NCCc1ccccc1)c1ccc(-c2ccccc2C(F)(F)F)o1 | - | - | - | - | ? | -
Nc1[nH]ncc1N=Nc1ccc(Cl)cc1 | 18µM | - | - | ? | 13µM | -
COc1cccc2c1cc1c(=O)n(CC(=O)NCc3ccc(N(C)C)cc3)nc(C)n12 | . | . | - | . | - | .
COc1cc(-c2ncc3ccccn23)cc(OC)c1OC | - | - | - | - | - | -
O=C1C2C3C=CC(C3)C2C(=O)N1c1ccc2ccccc2n1 (stereo not drawn) | - | - | - | - | ? | -
Cc1cccnc1NC(=O)c1cc2c(=O)oc3ccccc3c2s1 | - | - | - | - | - | -
COc1ccc(Nc2nc(-c3cccnc3)cs2)c(OC)c1 | - | 3.5µM | . | ? | 21µM | .
Cc1nn(-c2ccc(N3CCCCC3)nn2)c(C)c1CCC(=O)Nc1ccccc1F | - | ? | . | ? | 19µM | .
CCc1cccc2c(C(=O)COC(=O)c3ccccc3)c[nH]c12 | ? | ? | - | ? | 2.4µM | -
CCN1C(=O)c2ccc(C(=O)NCc3ccc4c(c3)OCO4)cc2C1=O | - | - | - | - | - | -
C/C(O)=C\c1nc2ccccc2oc1=O | - | - | - | - | - | -
O=C(NC(Cc1ccccc1)C(=O)O)c1ccc(S(=O)(=O)N2CCOCC2)cc1 (stereo not drawn) | - | - | ? | - | - | -
SMILES | ELG1 genotoxic | NPC1 promoter act | SMN2 splice enh | Rab9 promoter act | FLuc modulator | KinaseGlo FLuc
COc1ccc(-c2cc(N3C(=O)Nc4ccccc4N3O)n[nH]2)cc1 | - | - | ? | - | 11µM | -
CCOC(=O)CNC(=O)CSc1ccc(-c2nc3ccccc3[nH]2)cn1 | - | - | . | - | ? | .
COC(Cc1nnc(SC)n1-c1ccccc1)OC | - | - | - | - | - | -
Cc1ccc(NC(=O)CNC(=O)c2ccco2)cc1Cl | - | - | . | - | - | .
COc1ccc(C(=O)N=c2sccn2C)cc1 | ? | ? | ? | ? | 17µM | -
COC(=O)Nc1nc2ccc(C(=O)c3cccs3)cc2[nH]1 | . | ? | - | - | . | -
Cc1ccc(/C(N)=N/OC(=O)CCC2CCCC2)cc1 | - | - | - | - | 15µM | -
CCNC(=O)C1CC(=O)N(Cc2ccc3c(c2)OCO3)C(=Nc2ccc(F)cc2)S1 (stereo not drawn) | - | - | - | - | - | -
O=[N+]([O-])c1ccccc1N/N=C\c1ccccc1F | 5.8µM | ? | . | 2.8µM | ? | .
COc1ccc(NC(=O)c2ccc(C)cc2)cc1 | 2.06µM | 0.398µM | . | 0.447µM | 2.69µM | .
O=C(Oc1ccc2ccccc2c1)c1ccccc1 | ? | - | - | - | 2.4µM | -
Cc1cccc(Nc2nc(N)nc(CN3CCN(C)CC3)n2)c1 | - | - | - | - | - | -
C[C@H](NC(=O)c1cc2cc(Cl)ccc2n1C)C(=O)N1CCC(C(=O)O)CC1 | - | - | . | - | - | .
O=c1c2c(nc3cc(-c4ccc(Br)cc4)[nH]n13)CCCC2 | - | - | . | - | - | -
Cc1nc2ccccn2c1C(=O)/C=C/c1ccc(F)cc1 | - | 2.8µM | - | ? | 3µM | -
CCCc1cc(=O)[nH]c(SC(C)C(=O)Nc2ccc3c(c2)OCCO3)n1 (stereo not drawn) | - | - | . | - | - | .
COCc1ccc(C(=O)N(C)CC2CCCN(CCc3ccc(OC)cc3)C2)o1 (stereo not drawn) | ? | ? | . | ? | 16.9µM | .
CCc1c(C)nc2cc(-c3ccccc3)[nH]n2c1=O | ? | 3.16µM | . | ? | 10.7µM | .
c1ccc(OCc2nc3ccccc3[nH]2)cc1 | ? | 2.8µM | 13µM | 4µM | 12µM | -
CCC/C(C)=C/c1ccc(CC)cn1 | - | - | . | - | 9.5µM | .
N#Cc1c(N)nc2c(c1N)CC(CO)O2 (stereo not drawn) | - | - | - | - | - | -
COc1ccc(Nc2nc(N)c([N+](=O)[O-])c(NCCO)n2)cc1 | - | - | . | - | ? | .
CC(C)c1ccc(C(=O)CSc2ncn[nH]2)cc1 | ? | ? | - | ? | 9.53µM | -
CCc1nnc(NS(=O)(=O)c2ccc(N/C=C\C(=O)c3ccc(C)cc3)cc2)s1 | - | - | - | - | 19µM | -
COc1ccc(/C=C/C=C2\N=C(SC)SC2=O)cc1 | - | - | . | - | 5.4µM | -
SMILES | ELG1 genotoxic | NPC1 promoter act | SMN2 splice enh | Rab9 promoter act | FLuc modulator | KinaseGlo FLuc
COc1ccc(-c2cc(=O)oc3c(C)c(OCC(=O)Nc4cccnc4)ccc23)cc1 | - | - | . | - | - | .
CC=C(/C(=C/C)c1ccc(O)cc1)c1ccc(O)cc1 | . | . | - | . | . | -
COc1ccc(N2CCN(C(=O)NC34CC5CC(CC(C5)C3)C4)CC2)cc1 | - | - | - | - | - | -
Nc1ccc2c(c1Cl)C(=O)c1ccc(N)c(Cl)c1C2=O | ? | ? | . | 2.24µM | 12µM | .
O=C(CCc1ccccn1)N1CCCC(Nc2cccc(F)c2)C1 (stereo not drawn) | - | - | . | - | - | .
COc1cccc(CNc2nc(-c3cccnc3)nc3ccccc23)c1 | - | - | - | - | - | -
CC(C)CN1C(=O)c2ccc(C(=O)Nc3ccccn3)cc2C1=O | ? | ? | - | ? | 2.69µM | -
CC(=Nc1ccc(C)cc1)c1sc2ccccc2c1O | 0.73µM | 1.8µM | 0.63µM | 0.89µM | 0.43µM | -
C=CCOc1ccccc1CN1CCC(Oc2ccc(C(=O)N3CCCC3)cc2)CC1 | - | - | . | - | - | .
